For experiment [1], the system named is Wnt5a (protein binding on small-molecule microarray). Put plainly: small molecules binding Wnt5a protein – biophysical, small-molecule microarray, 635/667 nm fluorescence, primary screen (AID 1142).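 Note: fluorescence read at 667 nm with signal to noise per printed feature.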 The settings on record: 635 nm fluorescence, higher = more signal.
A short description of experiment [2]: ATP-based viability of Huh7 replicon cells – cell-based, CellTiter-Glo luminescence, basal, 48 h, cytotoxicity control for HCV replication inhibitor project, primary screen (AID 1143).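 Note: Huh7 hepatoma cells carrying a hepatitis C replication reporter with no stimulus; test concentration not given here.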 The settings on record: higher = more signal, called active from +8 up or from −8 down.
A short description of experiment [3]: Pseudomonas biofilm growth suppression – PAO1 strain, BacTiter-Glo luminescence, LB-PBS, primary screen (AID 1144). The settings on record: P. aeruginosa PAO1 biofilm, 12 h, higher = more signal.
A short description of experiment [4]: basal CRE-LacZ reporter activity in PC12 – cell-based, unstimulated, primary screen (AID 1145). As to conditions: no forskolin, luminescence, 4.5 h, higher = more signal, called active from +8 up or from −8 down.
Experiment [5] can be described thus: forskolin-driven CRE-LacZ activity in PC12 – cell-based, CRE-LacZ reporter, forskolin-stimulated, primary screen (AID 1146).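 Note: PC12 cells with 6xCRE LacZ reporter stimulated by forskolin 10 µM; beta-galactosidase reporter signal reflecting CREB driven transcription.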 The settings on record: luminescence, 4.5 h, higher = more signal, called active from +8 up or from −8 down.
For experiment [6], the target named is Streptavidin (Streptomyces avidinii) (UniProt P22629). Put plainly: compounds binding control protein streptavidin – biophysical, small-molecule microarray, 635/667 nm fluorescence, artefact control for SMM compound annotation, primary screen (AID 1147).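 Note: signal reflects streptavidin binding to arrayed compounds as a control protein.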 As to conditions: higher = more signal.
Experiment [7] is described as follows: probe aInhba binding on compound microarray – biochemical, small-molecule microarray, 635/667 nm fluorescence, primary screen (AID 1148).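 Note: score merges 667nm spot fluorescence with signal-to-noise for antibody binding to printed compounds.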 As to conditions: higher = more signal.
Experiment [8] concerns the target Torsin-1A (Homo sapiens) (UniProt O14656). Put plainly: TOR1A wild-type binding on microarray – cell lysate, small-molecule microarray, lysate, 635/667 nm, primary screen (AID 1149). As to conditions: COS7 hTOR1A-WT lysate, 635 nm fluorescence, higher = more signal.
For experiment [9] the target is unchanged. Put plainly: torsin A mutant lysate binding on microarrays – cell lysate, small-molecule microarray, COS7 lysate, 635/667 nm fluorescence, primary screen (AID 1150).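 Note: score pools 667 nm emission and signal to noise measuring lysate protein binding.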 The settings on record: COS7 hTOR1A mutant lysate, 635 nm fluorescence, higher = more signal.
For experiment [10], the system named is Sonic hedgehog protein (Shh). Put plainly: Sonic hedgehog microarray binding compounds – biochemical, small-molecule microarray, 635/667 nm fluorescence, primary screen (AID 1151).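 Note: Shh protein binding to compounds spotted on small-molecule microarray slides; score combines spot fluorescence intensity with signal-to-noise across triplicate slides.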 The settings on record: 635 nm fluorescence, higher = more signal.
Experiment [11] is described as follows: optical density shifts of acrAB sulA E. coli – strain DRC41, OD650, 48 h, E. coli filamentation inducer project, primary screen (AID 1152).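 Note: E. coli MC1000 strain DRC41 lacking acrAB efflux pump and sulA.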 As to conditions: higher = more signal, called active from +8 up or from −8 down.
The nature of experiment [12]: probe aLefty1 binding on compound microarray – biochemical, small-molecule microarray, 635/667 nm fluorescence, primary screen (AID 1153).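 Note: score merges spot fluorescence with signal-to-noise ratio from the scanned slide images.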 The settings on record: higher = more signal.
Experiment [13] is described as follows: plasmodial surface anion channel blockers, osmotic lysis – cell-based, P. falciparum Indochina, OD700, 1 h, primary screen (AID 1154). As to conditions: P. falciparum Indochina infected RBC osmotic lysis, higher = more signal, called active from +8 up or from −8 down.
Experiment [14] in a line: plasmodial surface anion channel blockers, osmotic lysis – cell-based, P. falciparum Indochina, OD700, 2 h, primary screen (AID 1155).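 Note: lysis reports solute entry through the parasite surface anion channel PSAC.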 The settings on record: P. falciparum Indochina infected erythrocytes, higher = more signal, called active from +8 up or from −8 down.
A short description of experiment [15]: changes in parasitized red cell lysis, either direction – P. falciparum Indochina, OD700, 3 h, PSAC antagonist project, primary screen (AID 1156). As to conditions: P. falciparum-infected erythrocytes, osmotic lysis, higher = more signal, called active from +8 up or from −8 down.
The nature of experiment [16]: plasmodial surface anion channel blockers, osmotic lysis – cell-based, P. falciparum Indochina, OD700, 18 h, primary screen (AID 1157). The settings on record: P. falciparum Indochina infected erythrocytes, osmotic lysis OD700, 18 h; higher = more signal, called active from +8 up or from −8 down.
Experiment [17] can be described thus: S6 kinase pathway phospho-S6 level changes – cell-based, A549, cytoblot, luminescence, serum-stimulated, primary screen (AID 1158).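 Note: serum-stimulated A549 lung adenocarcinoma cells; signal is phosphorylated S6 detected by cytoblot immunostaining with HRP secondary.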 The settings on record: 5 h, higher = more signal.
Experiment [18] addresses NADPH oxidase 2 (Homo sapiens) (UniProt P04839). Put plainly: compounds shifting NOX2 Amplex Red fluorescence – cell-based, HEK293-NOX2, PMA-stimulated, NOX inhibitor project, primary screen (AID 1159). Note: test concentration not given here. The settings on record: 45 min, higher = more signal, called active from +8 up or from −8 down.
Experiment [19] has as its target NADPH oxidase 4 (Homo sapiens) (UniProt Q9NPH5). Put plainly: compounds shifting NOX4 Amplex Red fluorescence – cell-based, HEK293-NOX4, tetracycline-induced, NOX inhibitor project, primary screen (AID 1160). As to conditions: HEK293-NOX4, Amplex Red H2O2 fluorescence, 45 min; higher = more signal, called active from +8 up or from −8 down.
Experiment [20] concerns the target NADPH oxidase 5 (Homo sapiens) (UniProt Q96PH1). Put plainly: compounds shifting NOX5 Amplex Red fluorescence – cell-based, HEK293-NOX5, NOX inhibitor project, primary screen (AID 1161). The settings on record: HEK293-NOX5, ionomycin, 45 min, higher = more signal.

Each structure is given as a SMILES string. Active and inactive are the calls of the source. Unless noted, the rule behind the calls is not given here.

Our source for the composite z-score and z-score values is PubChem BioAssay.

Chain of NADPH oxidase 4 (Homo sapiens) (Q9NPH5 whole entry, looked up): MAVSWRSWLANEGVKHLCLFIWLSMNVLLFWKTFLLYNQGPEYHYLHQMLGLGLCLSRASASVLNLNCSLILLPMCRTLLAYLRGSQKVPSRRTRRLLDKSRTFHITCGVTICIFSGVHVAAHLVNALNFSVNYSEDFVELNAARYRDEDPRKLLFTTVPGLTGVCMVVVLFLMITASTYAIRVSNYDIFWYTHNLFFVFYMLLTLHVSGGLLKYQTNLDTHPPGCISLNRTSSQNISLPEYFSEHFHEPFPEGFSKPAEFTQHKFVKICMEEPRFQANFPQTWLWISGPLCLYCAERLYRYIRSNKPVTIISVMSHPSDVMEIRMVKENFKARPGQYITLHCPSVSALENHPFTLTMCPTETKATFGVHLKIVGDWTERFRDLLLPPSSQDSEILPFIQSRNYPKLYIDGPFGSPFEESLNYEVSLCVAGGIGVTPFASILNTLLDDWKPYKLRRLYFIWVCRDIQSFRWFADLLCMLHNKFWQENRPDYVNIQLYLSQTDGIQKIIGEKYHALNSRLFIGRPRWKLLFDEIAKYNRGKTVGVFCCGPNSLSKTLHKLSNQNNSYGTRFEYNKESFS
Chain of NADPH oxidase 2 (Homo sapiens) (P04839 whole entry, looked up): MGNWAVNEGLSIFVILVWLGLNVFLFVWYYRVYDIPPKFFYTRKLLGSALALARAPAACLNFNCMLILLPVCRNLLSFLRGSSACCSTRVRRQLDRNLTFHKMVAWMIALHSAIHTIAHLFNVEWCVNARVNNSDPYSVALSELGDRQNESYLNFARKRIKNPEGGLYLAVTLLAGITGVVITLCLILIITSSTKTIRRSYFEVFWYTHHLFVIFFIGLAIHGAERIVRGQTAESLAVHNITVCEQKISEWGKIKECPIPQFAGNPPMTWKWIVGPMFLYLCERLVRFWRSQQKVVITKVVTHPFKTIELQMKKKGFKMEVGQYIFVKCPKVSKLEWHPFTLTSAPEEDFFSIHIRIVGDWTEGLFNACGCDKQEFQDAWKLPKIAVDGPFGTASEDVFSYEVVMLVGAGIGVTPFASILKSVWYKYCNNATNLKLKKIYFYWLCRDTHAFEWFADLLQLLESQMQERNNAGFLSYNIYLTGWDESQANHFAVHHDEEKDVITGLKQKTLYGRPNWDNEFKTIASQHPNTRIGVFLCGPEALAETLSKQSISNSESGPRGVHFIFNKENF
Chain of NADPH oxidase 5 (Homo sapiens) (Q96PH1 whole entry, looked up): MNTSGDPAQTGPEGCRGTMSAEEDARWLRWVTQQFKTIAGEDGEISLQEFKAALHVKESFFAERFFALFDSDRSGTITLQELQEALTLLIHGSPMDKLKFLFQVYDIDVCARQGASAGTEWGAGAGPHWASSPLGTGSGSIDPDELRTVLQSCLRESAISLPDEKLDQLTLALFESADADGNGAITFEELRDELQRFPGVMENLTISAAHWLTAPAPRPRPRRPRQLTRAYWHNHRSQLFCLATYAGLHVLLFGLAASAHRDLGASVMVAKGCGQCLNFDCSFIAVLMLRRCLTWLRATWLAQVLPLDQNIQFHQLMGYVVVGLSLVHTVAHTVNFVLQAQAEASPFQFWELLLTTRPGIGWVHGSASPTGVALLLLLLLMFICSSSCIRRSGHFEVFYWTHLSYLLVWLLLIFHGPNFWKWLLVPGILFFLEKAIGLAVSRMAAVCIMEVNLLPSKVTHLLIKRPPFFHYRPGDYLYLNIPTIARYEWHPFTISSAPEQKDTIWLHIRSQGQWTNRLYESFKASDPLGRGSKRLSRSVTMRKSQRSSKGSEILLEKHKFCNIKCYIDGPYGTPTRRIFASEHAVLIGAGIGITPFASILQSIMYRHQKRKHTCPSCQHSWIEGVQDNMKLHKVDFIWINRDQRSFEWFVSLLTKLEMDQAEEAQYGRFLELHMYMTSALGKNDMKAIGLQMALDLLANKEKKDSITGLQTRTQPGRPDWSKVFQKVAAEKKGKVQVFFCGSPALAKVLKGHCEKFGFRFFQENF
Chain of Torsin-1A (Homo sapiens) (O14656 whole entry, looked up): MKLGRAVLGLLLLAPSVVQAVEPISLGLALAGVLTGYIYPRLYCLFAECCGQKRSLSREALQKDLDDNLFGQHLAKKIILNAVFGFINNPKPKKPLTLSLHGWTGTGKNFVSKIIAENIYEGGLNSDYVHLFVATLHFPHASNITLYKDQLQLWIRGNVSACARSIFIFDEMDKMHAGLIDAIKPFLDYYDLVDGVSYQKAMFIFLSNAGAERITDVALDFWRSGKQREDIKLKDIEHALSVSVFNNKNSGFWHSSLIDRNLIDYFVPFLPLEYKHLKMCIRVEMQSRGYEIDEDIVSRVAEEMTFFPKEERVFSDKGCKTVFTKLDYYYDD
Chain of Streptavidin (Streptomyces avidinii) (P22629 whole entry, looked up): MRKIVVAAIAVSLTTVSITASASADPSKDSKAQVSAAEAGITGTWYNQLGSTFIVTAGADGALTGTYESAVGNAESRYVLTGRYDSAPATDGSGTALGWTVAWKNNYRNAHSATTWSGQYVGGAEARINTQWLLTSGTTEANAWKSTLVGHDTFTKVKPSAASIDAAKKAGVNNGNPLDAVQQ

On to `CC(C)=NOC[C@@H](O)[C@H]1O[C@@H]2OC(C)(C)O[C@@H]2[C@H]1O`, for which the composite z-score in experiment [1] is -0.297; in experiment [6], 1.23; in [7], 0.333; with Torsin-1A (Homo sapiens) [8] it was 1.34; in the experiment with Torsin-1A (Homo sapiens) [9] it was 0.0837; in experiment [10], 0.785. In experiment [12], this compound registered a composite z-score of -0.0501. In addition, the z-score was 0.605 (inactive) in [2]; 0.503 (inactive) in [3]; -0.473 (inactive) in experiment [4]; -0.476 (inactive) in experiment [5]; 0.269 (inactive) in experiment [11]; 0.0289 (inactive) in experiment [13]. For the same compound, the z-score is 0.0612 (inactive) in [14]; -0.0091 (inactive) in experiment [15]; 0.269 (inactive) in experiment [16]; 0.0226 in experiment [17]; -0.162 (inactive) in experiment [18]; -0.514 (inactive) in [19]. Further, in [20], the z-score worked out at 0.0874.

As for `CCOC(=O)[C@H](Cc1ccccc1)NC(=O)CCC1CC(OC(=O)NCc2ccc3c(c2)OCO3)CC2(CCCC(COC(=O)NCCc3ccc(Cl)cc3)O2)O1` (stereo not given in full), the composite z-score in experiment [1] is 0.0468; in experiment [6] it was 1.14; in experiment [7], -0.0221; with Torsin-1A (Homo sapiens) [8] it was 0.147; with Torsin-1A (Homo sapiens) [9], 0.214; in [10], 1.11. This compound also returned a composite z-score in [12] of -0.281. The z-score was -1.42 (inactive) in experiment [2]; -1.89 (inactive) in [3]; -0.0696 (inactive) in experiment [4]; -0.71 (inactive) in experiment [5]; -0.393 (inactive) in experiment [11]; 1.44 (inactive) in experiment [13]. Besides, the z-score in experiment [14] was -0.0302 (inactive); in experiment [15], -0.249 (inactive); in experiment [16], -0.741 (inactive); in experiment [17], 1.51; in experiment [18], -0.194 (inactive); in [19] it was 0.396 (inactive). Further, the z-score in experiment [20] came out at 1.63.

Consider `COC(=O)CC=C[C@@H](C)[C@@H](C=NOC(C)CN1CCCCc2nc(C)c(C)cc21)NS(=O)(=O)c1ccc(C)cc1` (stereo not given in full), for which the composite z-score in experiment [1] was 0.104; in experiment [6] it was -0.343; in experiment [7] it was -0.0221; with Torsin-1A (Homo sapiens) [8], 1.05; in the experiment with Torsin-1A (Homo sapiens) [9], 0.705; in experiment [10], 0.56. Besides, the composite z-score in experiment [12] is 0.236. Also, the z-score in experiment [2] was 0.453 (inactive); in experiment [3] it was 0.89 (inactive); in experiment [4], -0.882 (inactive); in experiment [5], 0.877 (inactive); in experiment [11], 0.599 (inactive); in experiment [13], -0.193 (inactive). In addition, the z-score in experiment [14] was 0.36 (inactive); in [15], 0.151 (inactive); in [16], 0.0733 (inactive); in [17], -0.134; in experiment [18], -0.397 (inactive); in experiment [19], 0.339 (inactive). For the same compound, in [20], the z-score was found to be 0.266.

`O=C1[C@H]2[C@H]3[C@H](O)[C@H](O)CC(=NOCc4ccccc4)[C@H]3CC[C@H]2C(=O)N1C1CCCCC1`: the composite z-score is -0.0056 in experiment [1]; 0.457 in [6]; -0.0917 in experiment [7]; 0.161 with Torsin-1A (Homo sapiens) [8]; 1.03 in the experiment with Torsin-1A (Homo sapiens) [9]; 0.449 in experiment [10]. Also, in experiment [12], the composite z-score was -0.0222. Moreover, the z-score in [2] is -1.79 (inactive); in [3], 0.415 (inactive); in experiment [4] it was 0.52 (inactive); in [5], -0.262 (inactive); in [11], -0.135 (inactive); in [13], 21.3 (active). In addition, the z-score in experiment [14] was 2.36 (inactive); in experiment [15], 0.43 (inactive); in experiment [16] it was 0.842 (inactive); in experiment [17] it was -0.441; in experiment [18] it was -0.622 (inactive); in [19] it was -1.09 (inactive). Moreover, in experiment [20], the z-score was -4.07.

`O=C(NCCC[N+]1=CC=NC1c1ccccc1)N1CCCc2nc(-c3ccc(Br)cc3)ccc21` (stereo not given): the composite z-score in experiment [1] is -0.215; in experiment [6] it was 0.0054; in experiment [7], -0.118; with Torsin-1A (Homo sapiens) [8], 0.291; with Torsin-1A (Homo sapiens) [9], 0.405; in experiment [10], 0.322. In experiment [12], the composite z-score is -0.164. For the same compound, the z-score is -2.49 (inactive) in [2]; 0.616 (inactive) in [3]; -0.888 (inactive) in experiment [4]; -0.0384 (inactive) in experiment [5]; 0.315 (inactive) in [11]; 5.32 (inactive) in experiment [13]. In addition, the z-score was 0.705 (inactive) in experiment [14]; 1.5 (inactive) in experiment [15]; 0.518 (inactive) in [16]; -0.26 in experiment [17]; 0.528 (inactive) in [18]; -0.261 (inactive) in experiment [19]. Further, in [20], the z-score was -1.64.
